Columns and labels:
Assay in all cases: DAPPL (digital affinity profiling via proximity ligation, sequencing); 10 mM Tris-HCl pH 7.5, 50 mM NaCl, 1 mM DTT, 4% glycerol, room temperature, 30 min; GST-TFs on glutathione beads, 16-mer random dsDNA library, 0.1% formaldehyde crosslink after washing; high values mean tight binding
Details in all cases: protein: recombinant; tags: N-terminal GST; dsDNA, one strand shown
ERF = target: T1, ERF (Homo sapiens, UniProt P50548 1-548)
T1 sequence: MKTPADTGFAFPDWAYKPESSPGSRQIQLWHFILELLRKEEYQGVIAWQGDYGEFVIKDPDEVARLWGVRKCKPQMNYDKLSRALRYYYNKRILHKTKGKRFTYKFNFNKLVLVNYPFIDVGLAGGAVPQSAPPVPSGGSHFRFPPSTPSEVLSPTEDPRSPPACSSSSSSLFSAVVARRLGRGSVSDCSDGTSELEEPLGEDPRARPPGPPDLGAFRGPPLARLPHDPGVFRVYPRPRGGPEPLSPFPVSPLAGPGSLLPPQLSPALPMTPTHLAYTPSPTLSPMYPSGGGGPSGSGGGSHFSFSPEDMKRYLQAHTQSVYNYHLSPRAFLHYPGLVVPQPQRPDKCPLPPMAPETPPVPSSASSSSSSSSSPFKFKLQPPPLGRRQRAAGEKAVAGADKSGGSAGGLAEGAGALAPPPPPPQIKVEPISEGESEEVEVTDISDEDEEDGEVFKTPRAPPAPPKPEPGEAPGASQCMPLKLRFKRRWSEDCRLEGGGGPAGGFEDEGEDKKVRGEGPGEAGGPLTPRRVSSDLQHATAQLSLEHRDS
Summary of the method: (§1)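 After expression in yeast as GST fusions, human transcription factors were bound to glutathione beads, DNA-barcoded and mixed with a tag-only sample. The pools were incubated with 200 nmole of a 16-mer random double-stranded DNA library in Tris/NaCl/DTT/glycerol buffer (30 min, room temperature), washed and crosslinked with 0.1% formaldehyde. Proximity ligation with BsaI/T4 ligase ran for 1 h at 37 °C, before PCR amplification and sequencing on an Illumina NextSeq500. Binding signal is a hexamer's read frequency for a factor divided by its frequency for the tag-only sample.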

ETV3L = target: T2, ETV3L (Homo sapiens, UniProt Q6ZN32 1-361)
T2 sequence: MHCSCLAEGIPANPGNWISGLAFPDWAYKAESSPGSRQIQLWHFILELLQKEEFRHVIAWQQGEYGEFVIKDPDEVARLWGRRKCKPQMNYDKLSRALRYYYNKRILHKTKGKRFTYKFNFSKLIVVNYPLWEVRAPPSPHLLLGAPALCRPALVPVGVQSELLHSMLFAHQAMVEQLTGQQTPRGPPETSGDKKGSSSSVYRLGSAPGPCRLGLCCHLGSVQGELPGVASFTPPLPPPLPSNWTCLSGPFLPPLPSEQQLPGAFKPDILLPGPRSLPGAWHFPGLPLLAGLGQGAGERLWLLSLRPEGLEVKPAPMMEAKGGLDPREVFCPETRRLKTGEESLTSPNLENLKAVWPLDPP
Summary of the method: as §1

ETS2 = target: T3, ETS2 (Homo sapiens, UniProt P15036 1-469)
T3 sequence: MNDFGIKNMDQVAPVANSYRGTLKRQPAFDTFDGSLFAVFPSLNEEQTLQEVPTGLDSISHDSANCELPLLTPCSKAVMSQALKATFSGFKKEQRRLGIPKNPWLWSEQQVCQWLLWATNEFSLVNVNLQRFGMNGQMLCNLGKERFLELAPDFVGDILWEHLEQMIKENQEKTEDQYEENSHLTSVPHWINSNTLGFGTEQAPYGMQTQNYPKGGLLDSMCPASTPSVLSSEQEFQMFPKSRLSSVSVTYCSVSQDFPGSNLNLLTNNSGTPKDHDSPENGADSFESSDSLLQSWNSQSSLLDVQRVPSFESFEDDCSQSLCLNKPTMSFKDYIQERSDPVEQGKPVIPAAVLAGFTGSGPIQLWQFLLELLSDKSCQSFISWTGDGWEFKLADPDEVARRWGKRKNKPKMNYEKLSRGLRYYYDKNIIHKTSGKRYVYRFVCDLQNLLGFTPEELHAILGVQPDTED
Summary of the method: as §1

SPDEF = target: T4, SPDEF (Homo sapiens, UniProt O95238 1-335)
T4 sequence: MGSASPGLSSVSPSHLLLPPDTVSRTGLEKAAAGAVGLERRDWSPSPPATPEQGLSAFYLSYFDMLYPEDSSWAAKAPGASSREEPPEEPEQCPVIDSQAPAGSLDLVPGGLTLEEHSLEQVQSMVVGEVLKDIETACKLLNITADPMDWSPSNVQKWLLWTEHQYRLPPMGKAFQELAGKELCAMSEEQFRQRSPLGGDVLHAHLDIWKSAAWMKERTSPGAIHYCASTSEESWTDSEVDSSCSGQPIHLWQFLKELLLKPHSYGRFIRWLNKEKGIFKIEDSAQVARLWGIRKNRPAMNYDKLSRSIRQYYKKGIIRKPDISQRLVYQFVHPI
Summary of the method: as §1

ETV7 = target: T5, ETV7 (Homo sapiens, UniProt Q9Y603 1-341)
T5 sequence: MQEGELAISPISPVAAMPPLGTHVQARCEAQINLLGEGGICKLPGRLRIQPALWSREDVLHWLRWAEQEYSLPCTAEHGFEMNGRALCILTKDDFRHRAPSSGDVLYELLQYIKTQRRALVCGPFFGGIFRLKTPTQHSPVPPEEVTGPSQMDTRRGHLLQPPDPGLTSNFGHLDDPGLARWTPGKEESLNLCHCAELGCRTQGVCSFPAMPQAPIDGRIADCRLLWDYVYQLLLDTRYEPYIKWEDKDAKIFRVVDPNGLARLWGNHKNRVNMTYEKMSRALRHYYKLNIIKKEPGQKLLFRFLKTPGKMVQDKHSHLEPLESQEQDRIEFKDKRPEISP
Summary of the method: as §1

ELF5 = target: T6, ELF5 (Homo sapiens, UniProt Q9UKW6-2 1-255)
T6 sequence: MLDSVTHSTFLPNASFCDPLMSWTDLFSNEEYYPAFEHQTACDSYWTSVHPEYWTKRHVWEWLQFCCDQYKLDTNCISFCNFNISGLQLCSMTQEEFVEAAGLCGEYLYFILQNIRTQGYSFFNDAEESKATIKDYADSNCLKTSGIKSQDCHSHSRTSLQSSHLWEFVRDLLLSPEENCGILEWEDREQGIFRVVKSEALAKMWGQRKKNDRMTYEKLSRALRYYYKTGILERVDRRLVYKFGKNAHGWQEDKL
Summary of the method: as §1

ETV3 = target: T7, ETV3 (Homo sapiens, UniProt P41162-2 1-143)
T7 sequence: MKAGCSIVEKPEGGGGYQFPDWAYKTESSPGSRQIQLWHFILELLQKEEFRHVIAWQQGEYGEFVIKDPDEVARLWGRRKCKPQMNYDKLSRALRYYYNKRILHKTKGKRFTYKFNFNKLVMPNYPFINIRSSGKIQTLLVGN
Summary of the method: as §1

ETV6 = ETV6 (Homo sapiens, UniProt P41212 1-452)
Chain of ETV6 (P41212 whole entry): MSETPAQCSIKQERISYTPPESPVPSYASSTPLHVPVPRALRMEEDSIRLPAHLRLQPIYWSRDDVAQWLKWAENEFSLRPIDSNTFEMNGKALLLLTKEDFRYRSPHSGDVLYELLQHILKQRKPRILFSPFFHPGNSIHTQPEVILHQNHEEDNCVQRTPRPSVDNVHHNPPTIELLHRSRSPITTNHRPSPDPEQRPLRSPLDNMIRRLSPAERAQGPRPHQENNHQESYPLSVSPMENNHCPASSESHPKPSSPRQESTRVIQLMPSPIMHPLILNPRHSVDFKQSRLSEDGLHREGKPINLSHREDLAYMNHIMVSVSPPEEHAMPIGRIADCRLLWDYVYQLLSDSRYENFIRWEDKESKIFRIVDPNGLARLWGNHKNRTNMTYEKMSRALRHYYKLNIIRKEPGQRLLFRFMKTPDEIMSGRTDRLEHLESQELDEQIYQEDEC
Summary of the method: as §1

AAACCA
binding signal (ERF): 1.16 fold enrichment (6-mer frequency, TF over GST control)
binding signal (ETV3L): 1.18 fold enrichment (6-mer frequency, TF over GST control)
binding signal (ETS2): 1.17 fold enrichment (6-mer frequency, TF over GST control)
binding signal (SPDEF): 1.1 fold enrichment (6-mer frequency, TF over GST control)
binding signal (ETV7): 1.2 fold enrichment (6-mer frequency, TF over GST control)
binding signal (ELF5): 1.13 fold enrichment (6-mer frequency, TF over GST control)
binding signal (ETV3): 1.15 fold enrichment (6-mer frequency, TF over GST control)
binding signal (ETV6): 1.21 fold enrichment (6-mer frequency, TF over GST control)

TCTATT
binding signal (ERF): 1.26 fold enrichment (6-mer frequency, TF over GST control)
binding signal (ETV3L): 1.28 fold enrichment (6-mer frequency, TF over GST control)
binding signal (ETS2): 1.23 fold enrichment (6-mer frequency, TF over GST control)
binding signal (SPDEF): 1.37 fold enrichment (6-mer frequency, TF over GST control)
binding signal (ETV7): 1.11 fold enrichment (6-mer frequency, TF over GST control)
binding signal (ELF5): 1.18 fold enrichment (6-mer frequency, TF over GST control)
binding signal (ETV3): 1.25 fold enrichment (6-mer frequency, TF over GST control)
binding signal (ETV6): 1.29 fold enrichment (6-mer frequency, TF over GST control)

CTCTGA
binding signal (ERF): 1.22 fold enrichment (6-mer frequency, TF over GST control)
binding signal (ETV3L): 1.07 fold enrichment (6-mer frequency, TF over GST control)
binding signal (ETS2): 1.25 fold enrichment (6-mer frequency, TF over GST control)
binding signal (SPDEF): 1.11 fold enrichment (6-mer frequency, TF over GST control)
binding signal (ETV7): 1.34 fold enrichment (6-mer frequency, TF over GST control)
binding signal (ELF5): 1.11 fold enrichment (6-mer frequency, TF over GST control)
binding signal (ETV3): 1.19 fold enrichment (6-mer frequency, TF over GST control)
binding signal (ETV6): 1.16 fold enrichment (6-mer frequency, TF over GST control)

GAACTC
binding signal (ERF): 1.11 fold enrichment (6-mer frequency, TF over GST control)
binding signal (ETV3L): 1.3 fold enrichment (6-mer frequency, TF over GST control)
binding signal (ETS2): 1.26 fold enrichment (6-mer frequency, TF over GST control)
binding signal (SPDEF): 1.33 fold enrichment (6-mer frequency, TF over GST control)
binding signal (ETV7): 1.29 fold enrichment (6-mer frequency, TF over GST control)
binding signal (ELF5): 1.32 fold enrichment (6-mer frequency, TF over GST control)
binding signal (ETV3): 1.33 fold enrichment (6-mer frequency, TF over GST control)
binding signal (ETV6): 1.28 fold enrichment (6-mer frequency, TF over GST control)

TCCACA
binding signal (ERF): 1.31 fold enrichment (6-mer frequency, TF over GST control)
binding signal (ETV3L): 1.24 fold enrichment (6-mer frequency, TF over GST control)
binding signal (ETS2): 1.29 fold enrichment (6-mer frequency, TF over GST control)
binding signal (SPDEF): 1.25 fold enrichment (6-mer frequency, TF over GST control)
binding signal (ETV7): 1.17 fold enrichment (6-mer frequency, TF over GST control)
binding signal (ELF5): 1.13 fold enrichment (6-mer frequency, TF over GST control)
binding signal (ETV3): 1.2 fold enrichment (6-mer frequency, TF over GST control)
binding signal (ETV6): 1.25 fold enrichment (6-mer frequency, TF over GST control)

TCTCCC
binding signal (ERF): 1.89 fold enrichment (6-mer frequency, TF over GST control)
binding signal (ETV3L): 1.61 fold enrichment (6-mer frequency, TF over GST control)
binding signal (ETS2): 1.6 fold enrichment (6-mer frequency, TF over GST control)
binding signal (SPDEF): 1.6 fold enrichment (6-mer frequency, TF over GST control)
binding signal (ETV7): 1.57 fold enrichment (6-mer frequency, TF over GST control)
binding signal (ELF5): 1.7 fold enrichment (6-mer frequency, TF over GST control)
binding signal (ETV3): 1.71 fold enrichment (6-mer frequency, TF over GST control)
binding signal (ETV6): 1.76 fold enrichment (6-mer frequency, TF over GST control)

TGCTCT
binding signal (ERF): 1.35 fold enrichment (6-mer frequency, TF over GST control)
binding signal (ETV3L): 1.37 fold enrichment (6-mer frequency, TF over GST control)
binding signal (ETS2): 1.4 fold enrichment (6-mer frequency, TF over GST control)
binding signal (SPDEF): 1.17 fold enrichment (6-mer frequency, TF over GST control)
binding signal (ETV7): 1.24 fold enrichment (6-mer frequency, TF over GST control)
binding signal (ELF5): 1.27 fold enrichment (6-mer frequency, TF over GST control)
binding signal (ETV3): 1.29 fold enrichment (6-mer frequency, TF over GST control)
binding signal (ETV6): 1.31 fold enrichment (6-mer frequency, TF over GST control)

ATTGCG
binding signal (ERF): 1.35 fold enrichment (6-mer frequency, TF over GST control)
binding signal (ETV3L): 1.29 fold enrichment (6-mer frequency, TF over GST control)
binding signal (ETS2): 1.27 fold enrichment (6-mer frequency, TF over GST control)
binding signal (SPDEF): 1.09 fold enrichment (6-mer frequency, TF over GST control)
binding signal (ETV7): 1.17 fold enrichment (6-mer frequency, TF over GST control)
binding signal (ELF5): 1.21 fold enrichment (6-mer frequency, TF over GST control)
binding signal (ETV3): 1.16 fold enrichment (6-mer frequency, TF over GST control)
binding signal (ETV6): 1.27 fold enrichment (6-mer frequency, TF over GST control)

Source: paper PMC7862700, “An all-to-all approach to the identification of sequence-specific readers for epigenetic DNA modifications on cytosine”
